In test [1] the target is Estrogen receptor beta (Homo sapiens) (UniProt Q92731). The experiment in a line: qHTS assay to identify small molecule antagonists of the estrogen receptor beta (ER-beta) signaling pathway (AID 1259378; active = well fitted inhibition curve with a large enough effect in the signal ratio in the repeat runs, not every such curve was filed as active; the % refers to the signal ratio; also: potency is read from the fitted curve at half-maximal effect). The procedure, abridged:
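Antagonist mode: compounds added to beta-lactamase reporter HEK293T ER-beta-UAS cells stimulated with E2 (1nM final), 16 hr at 37C. LiveBLAzer B/G FRET substrate, 2 hours room temperature, fluorescence read-out.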

Test [2] is described as follows: qHTS assay to identify small molecule agonists of the androgen receptor (AR) signaling pathway in the presence of an antagonist - cell viability counter screen (AID 1259379). Also: nearly all actives have a fitted effect of over 25% in size. Also: potency is read from the fitted curve at half-maximal effect. The procedure, abridged: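 In MDA-kb2 cells (human breast carcinoma, MMTV-luciferase), compounds at 15 concentrations plus 3.0uM nilutamide; 16 hr, 37C, 0% CO2; CellTiter-Fluor fluorescence read for viability.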
In general terms: qHTS replaces the single test concentration by a dilution series.

For test [3], the target named is Androgen receptor (Homo sapiens) (UniProt P10275). Kind of test: qHTS assay to identify small molecule agonists of the androgen receptor (AR) signaling pathway in the presence of an antagonist (AID 1259381; calls by dose curve; also: nearly all actives have a fitted effect of over 15% in size). Summed up: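 Here, 15-concentration compound series were pin-transferred onto MDA-kb2 MMTV-luciferase cells already dosed with nilutamide (3.0uM final). After 16hr at 37C, ONE-Glo was added and luminescence read 30min later at room temperature.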
Sequence of Androgen receptor (Homo sapiens) (P10275 whole entry, looked up): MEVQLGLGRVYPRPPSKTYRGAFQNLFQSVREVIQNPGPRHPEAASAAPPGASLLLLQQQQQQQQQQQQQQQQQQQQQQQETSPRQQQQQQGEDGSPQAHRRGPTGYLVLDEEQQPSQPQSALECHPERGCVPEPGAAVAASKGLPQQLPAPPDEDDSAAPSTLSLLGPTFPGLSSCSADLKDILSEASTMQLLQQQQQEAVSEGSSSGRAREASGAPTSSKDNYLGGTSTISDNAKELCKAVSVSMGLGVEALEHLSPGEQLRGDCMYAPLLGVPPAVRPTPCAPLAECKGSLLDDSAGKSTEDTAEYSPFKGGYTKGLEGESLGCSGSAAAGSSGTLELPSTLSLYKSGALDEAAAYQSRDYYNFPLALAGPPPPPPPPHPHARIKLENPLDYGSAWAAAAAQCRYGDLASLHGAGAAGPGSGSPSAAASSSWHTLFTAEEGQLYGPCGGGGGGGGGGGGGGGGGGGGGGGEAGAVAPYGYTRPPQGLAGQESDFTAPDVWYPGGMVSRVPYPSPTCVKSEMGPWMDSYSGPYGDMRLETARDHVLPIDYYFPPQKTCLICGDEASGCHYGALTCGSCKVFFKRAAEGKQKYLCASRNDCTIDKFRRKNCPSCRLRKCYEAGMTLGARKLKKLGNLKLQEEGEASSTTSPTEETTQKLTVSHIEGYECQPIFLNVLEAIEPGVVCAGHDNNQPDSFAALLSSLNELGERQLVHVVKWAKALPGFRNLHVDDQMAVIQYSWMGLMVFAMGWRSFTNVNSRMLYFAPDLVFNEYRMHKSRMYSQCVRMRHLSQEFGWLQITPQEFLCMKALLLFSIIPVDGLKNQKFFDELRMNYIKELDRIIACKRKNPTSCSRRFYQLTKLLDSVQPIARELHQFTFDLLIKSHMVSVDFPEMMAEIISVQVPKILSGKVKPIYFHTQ

A short description of test [4]: qHTS assay to identify small molecule antagonists of the estrogen receptor beta (ER-beta) signaling pathway - cell viability counter screen (AID 1259382).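 Also: HEK293T cells carrying ER-beta-UAS-bla reporter stimulated with estradiol; series mostly up to about 92 µM; nearly all actives have a fitted effect of over 55% in size.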 The procedure, abridged: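 Tox21 10K library tested in qHTS format on ER-beta-bla HEK293T cells stimulated with 1nM E2; 16 hr treatment at 37C. Same-well CellTiter-Glo luminescence served as the cell viability measure.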

The target in test [5] is Estrogen receptor (Homo sapiens) (UniProt P03372). Kind of test: qHTS assay to identify small molecule agonists of the estrogen receptor alpha (ER-alpha) signaling pathway in the presence of an antagonist (AID 1259383; calls by dose curve; also: top concentration of the series differs between compounds; nearly all actives have a fitted effect of over 15% in size). The procedure, abridged:
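In VM7Luc4E2 cells, 4,000 per well, compounds at 15 concentrations were co-incubated 22hr at 37C with 10.0nM final ICI-182,780. Luminescence from the stably transfected 4×ERE-luciferase reporter was recorded 30min after ONE-Glo addition.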

Test [6] can be described thus: qHTS assay to identify small molecule agonists or antagonists of the thyroid stimulating hormone receptor (TSHR) signaling pathway - wild type cell line counter screen (AID 1259384; calls by dose curve). The procedure, abridged:
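Counter screen in untransfected Hek293: compounds (15-point titration, triplicate) plus phosphodiesterase inhibitor Ro20-1724 added after 18 h plating; 30 min RT. Intracellular cAMP via competitive d2/cryptate immunoassay, 1 h incubation.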

Test [7] deals with Thyrotropin receptor (Homo sapiens) (UniProt P16473). The experiment in a line: qHTS assay to identify small molecule antagonists of the thyroid stimulating hormone receptor (TSHR) signaling pathway (AID 1259385; calls by dose curve; also: nearly all actives have a fitted effect of over 20% in size). The procedure, abridged: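 Antagonist mode: compound-treated TSHR-expressing HEK293 cells were stimulated with 1.5 ng/mL TSH (final) in presence of Ro20-1724 for 30 min at RT. HTRF cAMP detection after 1 h; each compound tested at 15 concentrations, triplicate.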
Sequence of Thyrotropin receptor (Homo sapiens) (P16473 whole entry, looked up): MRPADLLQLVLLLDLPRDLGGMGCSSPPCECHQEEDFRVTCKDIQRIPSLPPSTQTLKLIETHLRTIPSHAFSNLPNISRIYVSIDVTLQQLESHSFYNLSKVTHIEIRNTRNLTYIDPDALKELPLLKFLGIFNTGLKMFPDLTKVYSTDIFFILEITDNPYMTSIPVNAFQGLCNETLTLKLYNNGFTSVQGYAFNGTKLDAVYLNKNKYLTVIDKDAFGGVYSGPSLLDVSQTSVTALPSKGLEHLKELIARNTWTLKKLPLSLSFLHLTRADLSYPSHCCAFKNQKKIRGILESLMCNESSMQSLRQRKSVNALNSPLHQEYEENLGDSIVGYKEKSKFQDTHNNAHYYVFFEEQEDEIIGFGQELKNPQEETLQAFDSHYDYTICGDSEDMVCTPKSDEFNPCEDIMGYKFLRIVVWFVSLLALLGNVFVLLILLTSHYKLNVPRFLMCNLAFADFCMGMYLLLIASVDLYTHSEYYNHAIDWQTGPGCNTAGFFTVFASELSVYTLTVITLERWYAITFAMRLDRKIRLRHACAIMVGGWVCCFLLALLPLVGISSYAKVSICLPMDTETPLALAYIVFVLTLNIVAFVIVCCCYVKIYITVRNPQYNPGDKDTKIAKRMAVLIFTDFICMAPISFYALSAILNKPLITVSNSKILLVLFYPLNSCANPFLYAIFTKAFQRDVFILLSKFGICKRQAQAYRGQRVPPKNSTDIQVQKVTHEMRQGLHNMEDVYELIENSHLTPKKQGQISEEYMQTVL

A short description of test [8]: qHTS assay to identify small molecule agonists of the estrogen receptor alpha (ER-alpha) signaling pathway in the presence of an antagonist - cell viability counter screen (AID 1259386).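 Also: series mostly up to about 92 µM; cells exposed to compounds for 22 h at 37 °C before the viability read; nearly all actives have a fitted effect of over 30% in size.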 The procedure, abridged: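 Fluorescent CellTiter-Fluor viability signal from VM7Luc4E2 cells, with the reagent added during the final hour of a 22hr compound exposure at 37C in the presence of 10.0nM ICI-182,780.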

The target in test [9] is Progesterone receptor (Homo sapiens) (UniProt P06401). Kind of test: qHTS assay to identify small molecule agonists of the progesterone receptor (PR) signaling pathway (AID 1346784; calls by dose curve; also: nearly all actives have a fitted effect of over 30% in size). The procedure, abridged: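 Agonist qHTS: compounds pinned onto 3,000 PR-UAS-bla HEK 293T cells per well in charcoal-stripped serum medium, 16hr at 37C, then beta-lactamase activity measured by LiveBLAzer FRET fluorescence after 2 hours at room temperature.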
Sequence of Progesterone receptor (Homo sapiens) (P06401 whole entry, looked up): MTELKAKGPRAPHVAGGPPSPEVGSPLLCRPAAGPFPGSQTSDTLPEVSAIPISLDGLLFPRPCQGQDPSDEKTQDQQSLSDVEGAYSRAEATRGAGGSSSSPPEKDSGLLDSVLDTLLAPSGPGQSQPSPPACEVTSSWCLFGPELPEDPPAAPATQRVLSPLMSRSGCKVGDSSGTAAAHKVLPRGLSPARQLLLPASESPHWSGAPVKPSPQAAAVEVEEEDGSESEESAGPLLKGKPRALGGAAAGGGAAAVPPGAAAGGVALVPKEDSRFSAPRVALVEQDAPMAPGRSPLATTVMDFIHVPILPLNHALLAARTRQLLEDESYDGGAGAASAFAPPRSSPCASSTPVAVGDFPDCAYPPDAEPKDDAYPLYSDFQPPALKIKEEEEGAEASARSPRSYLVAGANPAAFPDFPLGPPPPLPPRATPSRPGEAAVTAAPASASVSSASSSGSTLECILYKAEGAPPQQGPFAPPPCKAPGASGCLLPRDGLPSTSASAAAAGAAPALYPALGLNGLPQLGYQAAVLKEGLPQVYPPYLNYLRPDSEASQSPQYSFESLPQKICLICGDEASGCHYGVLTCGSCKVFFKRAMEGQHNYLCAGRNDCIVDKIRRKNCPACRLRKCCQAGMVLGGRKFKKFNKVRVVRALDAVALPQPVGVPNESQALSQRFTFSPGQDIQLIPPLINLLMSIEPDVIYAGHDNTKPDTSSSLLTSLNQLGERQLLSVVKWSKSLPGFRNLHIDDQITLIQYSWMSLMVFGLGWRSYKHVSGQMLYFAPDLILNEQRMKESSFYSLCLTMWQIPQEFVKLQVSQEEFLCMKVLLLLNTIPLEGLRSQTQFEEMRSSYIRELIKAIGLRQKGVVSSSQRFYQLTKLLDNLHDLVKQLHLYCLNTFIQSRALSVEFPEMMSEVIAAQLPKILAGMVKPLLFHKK

Test [10] has the same target. The experiment in a line: qHTS assay to identify small molecule antagonists of the progesterone receptor (PR) signaling pathway (AID 1346795; active = well fitted inhibition curve with a large enough effect in the signal ratio in the repeat runs, not every such curve was filed as active; the % refers to the signal ratio; also: potency is read from the fitted curve at half-maximal effect). Summed up: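 Antagonist mode with agonist R5020 at 1 nM final and 16 hr incubation at 37C. Reporter was beta-lactamase driven by UAS in HEK293T (PR-UAS-bla), 2% charcoal-stripped serum; signal from LiveBLAzer FRET substrate, 2 hr at room temperature.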

Test [11] in a line: qHTS assay to identify small molecule antagonists of the progesterone receptor (PR) signaling pathway - cell viability counter screen (AID 1346798). Also: series mostly up to about 92 µM; nearly all actives have a fitted effect of over 50% in size. Summed up: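 Cytotoxicity read as CellTiter-Glo luminescence (30 min, room temperature) in the same wells as the beta-lactamase readout. HEK293T PR-UAS-bla cells in charcoal-stripped 2% FBS received compound and R5020, then 16 h at 37C, 5% CO2.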

Test [12] can be described thus: qHTS assay to identify small molecule agonists of the progesterone receptor (PR) signaling pathway - cell viability counter screen (AID 1346799; calls by dose curve; also: nearly all actives have a fitted effect of over 45% in size). Summed up: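 Cytotoxicity measured by CellTiter-Glo luminescence (30 min, RT) in the same wells as the PR beta-lactamase agonist read. Those HEK293T cells had 16 h compound treatment at 37 C in 2% charcoal-stripped FBS medium.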

Test [13] can be described thus: qHTS assay to identify small molecule antagonists of the TGF-beta/Smad signaling pathway - cell viability counter screen (AID 1346824). Also: nearly all actives have a fitted effect of over 50% in size. The procedure, abridged: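 Cytotoxicity counter-screen run in the same wells as the beta-lactamase Smad reporter read: CellTiter-Glo luminescence after 30 min at room temperature. HEK 293T SBE-bla cells had 5 hr compound exposure at 37 C with TGF-beta1 (0.25 ng/mL stock).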

Test [14] is described as follows: qHTS assay to identify small molecule agonists of the TGF-beta/Smad signaling pathway (AID 1346859; active = well fitted activation curve with a large enough effect in the signal ratio in the repeat runs, not every such curve was filed as active; the % refers to the signal ratio; also: series mostly up to about 77 µM). The procedure, abridged: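 Fluorescence (ex 405 nm; em 460 and 530 nm) was read 2 h after LiveBLAzer FRET substrate at RT. The preceding compound treatment of overnight-plated SBE-bla HEK293T cells lasted 5 h at 37 C.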
Test [15] concerns the target Thyrotropin-releasing hormone receptor (Homo sapiens) (UniProt P34981). Kind of test: qHTS assay to identify small molecule antagonists of the thyrotropin-releasing hormone receptor (TRHR) signaling pathway (AID 1346877; active = well fitted inhibition curve with a large enough effect in the repeat runs, not every such curve was filed as active; also: series mostly up to about 51 µM). Summed up: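 In this cell-based calcium flux format, HEK293 cells expressing TRHR received test compound for 5 min before the agonist TRH (1 nM final). Dye loading lasted 2 h at 37 °C.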

Test [16] shares this target. The experiment in a line: qHTS assay to identify small molecule agonists of the thyrotropin-releasing hormone receptor (TRHR) signaling pathway (AID 1346891; calls by dose curve; also: series mostly up to about 58 µM). The procedure, abridged: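 Agonist-mode intracellular calcium readout: kinetic fluorescence over 3 min at 1 s intervals after compound addition to TRHR-HEK293 cells (18 h seeded, 2 h dye-loaded at 37 C). Fifteen concentrations, triplicates.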

A short description of test [17]: Human pregnane X receptor (PXR) small molecule agonists, qHTS cell viability counter screen (AID 1346977). Also: nearly all actives have a fitted effect of over 50% in size. Also: potency is read from the fitted curve at half-maximal effect. The procedure, abridged:
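Same-well viability read: CellTiter-Fluor added after 23 hr compound exposure, fluorescence measured 1 hr later. Cells were PXR-Luc HepG2 seeded at 2,000/well in 5% charcoal-stripped FBS medium, rested 5 hr before dosing at 37 C.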

A short description of test [18]: qHTS assay to identify small molecule agonists of the estrogen receptor beta (ER-beta) signaling pathway - cell viability counter screen (AID 1259380). Also: nearly all actives have a fitted effect of over 30% in size. Also: potency is read from the fitted curve at half-maximal effect. Summed up: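 Viability of ER-beta-UAS-bla HEK293T cells was determined by CellTiter-Glo luminescence following 16 hr treatment with test compounds at 37C.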
The nature of test [19]: qHTS assay to identify small molecule agonists of the TGF-beta/Smad signaling pathway - cell viability counter screen (AID 1346829). Also: top concentration of the series differs between compounds; nearly all actives have a fitted effect of over 45% in size. The procedure, abridged:
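Luminescence from CellTiter-Glo, read after a 30 min room-temperature incubation, gives cell viability of SBE-bla HEK 293T cells treated 5 hr with compounds at 37 C.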

Inconclusive results are not listed. Calls of active or inactive are those of the source. Unless noted, calls follow the shape of the dose curve; as a rule, active = well fitted curve in the direction sought with a large enough effect in the repeat runs; inconclusive = weak or mixed curves; inactive = no such curve, though single readings can be large; an effect the other way counts as inactive or inconclusive.

Sequence of Estrogen receptor beta (Homo sapiens) (Q92731 whole entry, looked up): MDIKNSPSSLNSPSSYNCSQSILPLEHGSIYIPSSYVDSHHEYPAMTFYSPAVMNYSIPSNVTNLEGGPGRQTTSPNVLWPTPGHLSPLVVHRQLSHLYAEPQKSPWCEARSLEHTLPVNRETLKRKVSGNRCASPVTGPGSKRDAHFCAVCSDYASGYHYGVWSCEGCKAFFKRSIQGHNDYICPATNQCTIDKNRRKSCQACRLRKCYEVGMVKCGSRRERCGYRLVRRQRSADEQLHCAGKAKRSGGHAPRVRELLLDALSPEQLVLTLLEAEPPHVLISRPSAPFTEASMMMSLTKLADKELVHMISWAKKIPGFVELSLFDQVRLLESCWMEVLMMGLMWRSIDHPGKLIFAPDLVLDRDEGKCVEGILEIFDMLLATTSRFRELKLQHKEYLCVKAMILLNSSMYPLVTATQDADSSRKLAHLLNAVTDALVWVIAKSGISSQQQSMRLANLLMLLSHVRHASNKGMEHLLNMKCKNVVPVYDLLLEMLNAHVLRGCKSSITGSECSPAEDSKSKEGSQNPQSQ
Sequence of Thyrotropin-releasing hormone receptor (Homo sapiens) (P34981 whole entry, looked up): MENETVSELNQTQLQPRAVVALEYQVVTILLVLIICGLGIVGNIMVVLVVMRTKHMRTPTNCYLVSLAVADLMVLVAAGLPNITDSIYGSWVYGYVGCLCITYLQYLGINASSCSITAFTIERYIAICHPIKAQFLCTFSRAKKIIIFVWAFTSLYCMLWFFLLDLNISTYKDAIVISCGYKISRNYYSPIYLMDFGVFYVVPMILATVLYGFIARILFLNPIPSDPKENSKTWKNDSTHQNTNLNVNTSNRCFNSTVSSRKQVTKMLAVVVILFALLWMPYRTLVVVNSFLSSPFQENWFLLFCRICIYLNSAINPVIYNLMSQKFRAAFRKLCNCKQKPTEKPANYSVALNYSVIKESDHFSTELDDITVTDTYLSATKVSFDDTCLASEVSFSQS
Sequence of Estrogen receptor (Homo sapiens) (P03372 whole entry, looked up): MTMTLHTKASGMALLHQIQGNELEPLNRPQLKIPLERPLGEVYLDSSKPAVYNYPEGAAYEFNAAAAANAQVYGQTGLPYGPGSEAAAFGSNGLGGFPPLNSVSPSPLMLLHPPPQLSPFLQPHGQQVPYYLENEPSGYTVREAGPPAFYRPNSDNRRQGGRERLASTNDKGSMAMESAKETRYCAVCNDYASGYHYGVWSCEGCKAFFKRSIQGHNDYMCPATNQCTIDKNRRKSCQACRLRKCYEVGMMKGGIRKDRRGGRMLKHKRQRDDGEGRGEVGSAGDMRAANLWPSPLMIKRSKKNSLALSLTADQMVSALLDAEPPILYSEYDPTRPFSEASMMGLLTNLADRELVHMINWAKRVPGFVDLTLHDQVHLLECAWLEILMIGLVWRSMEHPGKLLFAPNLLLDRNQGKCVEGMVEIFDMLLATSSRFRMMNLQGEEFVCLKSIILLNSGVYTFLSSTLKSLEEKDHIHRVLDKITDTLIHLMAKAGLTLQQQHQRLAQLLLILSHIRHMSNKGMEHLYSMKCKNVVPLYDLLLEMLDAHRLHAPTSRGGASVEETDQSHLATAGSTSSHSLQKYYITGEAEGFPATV

Regarding `O=c1cccc[nH]1`, the Potency entry in [1], in test [2], in test [3], in test [4], in test [5] and in [7] was “inactive” each time. For the same molecule, the Potency entry in [8], in [10], in [11], in test [12], in [13] and in test [14] was “inactive” each time. For the same molecule, the Potency result in test [15], in test [16] and in test [17] was “inactive” each time. The call in test [6] and in test [9] was inactive.

With `CCN(CC)CCSC(=O)C(c1ccccc1)c1ccccc1`, the Potency result in test [1], in [2], in test [4], in [5], in [7] and in test [8] was “inactive” each time. The Potency entry in test [10], in test [11], in test [12], in [19], in [14] and in [15] was “inactive” each time. Also, the Potency entry in [16] is “inactive”. Besides, the Potency in test [18] is 29.8 µM (active). For the same molecule, the molecule was called inactive in test [6] and in [9].

For `O=C1OC(=O)c2ccc3c4c(ccc1c24)C(=O)OC3=O`, the Potency entry in test [1], in test [2], in [18], in [4], in test [5] and in test [7] was “inactive” throughout. The Potency result in test [8], in test [10], in [11], in [12], in test [19] and in test [14] was “inactive” in each case. The Potency entry in [15], in test [16] and in test [17] was “inactive” each time. In addition, the molecule was called inactive in test [6] and in [9].

On to `CC(C)(C)c1n[nH]c(=O)n(N)c1=O`, for which the Potency result in [1], in test [2], in test [3], in [4], in test [5] and in test [7] was “inactive” in each case. Further, the Potency entry in test [8], in test [11], in [13], in test [19], in [14] and in test [15] was “inactive” throughout. Moreover, the Potency entry in test [16] and in test [17] was “inactive” in each case. For the same molecule, the call in test [6] and in test [9] was inactive.

`C[C@@H]1CC[C@H]2C(C)(C)[C@H]3C[C@@]12CC[C@@]3(C)O`: the Potency entry in test [1], in [2], in test [3], in [4], in [5] and in test [7] was “inactive” throughout. Also, the Potency result in test [8], in test [11], in test [12], in test [13], in [14] and in test [17] was “inactive” throughout.

Turning to `CN(C)c1ccc(N=Nc2ccccc2C(=O)O)cc1`, the Potency in [1] is 15.4 µM (active); in test [2] it was 68.6 µM (active); in test [10] it was 15.4 µM (active); in test [17], 61.1 µM (active). For the same molecule, the Potency entry in test [18], in test [4], in [5], in [13], in [19] and in [14] was “inactive” in each case. In addition, the Potency entry in test [15] and in test [16] was “inactive” in each case.

Regarding `CCCCCCCCCC(=O)N(C)C`, the Potency entry in test [1], in test [2], in test [18], in test [4], in test [7] and in [8] was “inactive” in each case. For the same molecule, the Potency entry in test [12], in [13], in test [19], in test [14], in [15] and in [16] was “inactive” each time. For the same molecule, the Potency result in test [17] is “inactive”. The result in [6] and in [9] was inactive.

As for `C/C=C/CO`, the Potency entry in [1], in [2], in test [4], in test [5], in test [7] and in [8] was “inactive” throughout. For the same molecule, the Potency entry in test [10], in test [11], in [12], in test [13], in [19] and in test [14] was “inactive” in each case. In addition, the Potency entry in [15], in test [16] and in test [17] was “inactive” in each case. For the same molecule, the molecule was classed as inactive in test [6] and in [9].

These data come from PubChem BioAssay (Tox21).
